HCMV inh = inhibitors of human cytomegalovirus | 410,000 tested, 4.5% active | activity change, negative = inhibition, % at 57.5 µM | HFF cells, HCMV-luciferase reporter, 72 h; active compounds read low; in the data active = activity change below about -60%; inconclusive = no clear call, values can overlap the other calls; inactive = above about -39%
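Compounds were evaluated in HFFs infected with an HCMV luciferase reporter virus (MOI 1 PFU/cell). Luciferase in lysates collected 72 h post infection served as the replication measure.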
Vaccinia Venus = inhibitors of vaccinia virus (Venus reporter); Vaccinia virus Venus reporter expression, fluorescence; Potency, µM (titrated, usually from 36.5 µM), for inactives: at the highest dose activity change, negative = inhibition, most hits filed as inhibitors; 330,000 tested, 0.46% active; AID 720580; calls by dose curve; tested in A549 cells; also: potency is read from the fitted curve at half-maximal effect; nearly all actives have a fitted effect of over 30% in size
VACV mCherry inh = inhibitors of vaccinia virus infection (mCherry reporter signal). Vaccinia virus mCherry reporter infection, fluorescence. 310,000 tested, 0.63% active. Potency, µM (series often up to 36.5 µM), for inactives: top-dose activity change, negative = inhibition, most hits filed as inhibitors. AID 720579; calls by dose curve; tested in A549 cells; also: potency is read from the fitted curve at half-maximal effect; nearly all actives have a fitted effect of over 35% in size
LASV entry inh = blocks Lassa virus binding to or entry into cells; Lassa virus pseudotype entry inhibition, cell reporter; Potency, µM (highest dose often 37.9 µM), inactives show top-dose activity change, negative = inhibition, actives largely listed as inhibitors; 300,000 tested, 1.2% active; AID 540256; calls by dose curve; tested in HEK293 cells; also: potency is read from the fitted curve at half-maximal effect; nearly all actives have a fitted effect of over 50% in size
HCV inh = inhibitors of hepatitis C virus infection; Huh7.5.1 HCVcc-Cre infection, luciferase reporter, 44 h; 340,000 tested, 3.4% active; AID 651820; Potency, µM (titrated, usually from 41.8 µM), for inactives: at the top dose activity change, negative = inhibition, actives largely listed as inhibitors; active = well fitted inhibition curve with a large enough effect; inconclusive = small, poorly fitted or top-dose-only effect, or another doubt; inactive = no such curve, though single readings can be large or run the other way; also: potency is read from the fitted curve at half-maximal effect
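Reporter virus HCVcc-Cre (~0.5 moi) infects cells exposed to compound; seeding density 1,000 cells/well with 4 h settling beforehand. Luminescence, 15 sec read, taken 44 h post-infection following a 15 min RT substrate incubation.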
Marburg entry inh = blocks Marburg virus binding to or entry into cells; Marburg virus pseudotyped entry inhibition, cell reporter; Potency, µM (top dose mostly 37.8 µM), for the others: at the top dose activity change, negative = inhibition, hits mostly inhibitors; 300,000 tested, 1.8% active; calls by dose curve; tested in HEK293 cells; also: potency is read from the fitted curve at half-maximal effect
* = called active by the depositor; i = inactive; u = inconclusive; x = no result given; [ ] = dose if it differs, or a comment. An excerpt weighted towards active compounds, which were near 7.8% of everything screened. % is scaled to controls: 0 for no effect and ±100 for the full control effect.

SMILES | HCMV inh | Vaccinia Venus | VACV mCherry inh | LASV entry inh | HCV inh | Marburg entry inh
CCOc1ccc(C2=Nn3c(nnc3-c3ccccc3)SC2)cc1Cl | -102* | u | i | 3% | -16% | u
Cc1nc2ccccc2n1CC(O)COc1ccccc1Cl (configuration not stated) | -74* | x | x | x | u | x
CC(=O)Nc1nc(-c2ccc3c(c2)CC(C)N3C(=O)C2CC2)c(C)s1 (configuration not stated) | -100* | -11% | 39% | 6% | u | -16%[46.1 µM]
CCN1CCN(Cc2ccc(NC(=O)c3ccc(C)c(NC(=O)c4cccc(-c5cn[nH]c(=O)c5)c4)c3)cc2C(F)(F)F)CC1 | x | 7.1µM* | u | x | u | x
COc1ccc(N(CC(=O)Nc2cc(C)on2)S(=O)(=O)c2ccc(Cl)cc2)cc1 | -1 | -12% | x | -16% | 14% | 0%[46.1 µM]
O=C(O)c1ccccc1Nc1cc(Cl)c2nonc2c1[N+](=O)[O-] | 4 | -2% | -2% | 13%[46.1 µM] | 14% | 7%[46.1 µM]
CSc1cccc(NS(=O)(=O)c2ccc3c(c2)CCN3C(C)=O)c1 | -88* | x | x | x | 5.6µM* | x
CN(C)CCNC(=O)c1ccc(-n2c(-c3ccccc3)cc3c2CCCCC3)cc1 | u | -23% | i | -10%[46.1 µM] | x | x
COC(=O)[C@@H]1[C@@H](CO)[C@@H]2Cn3c(cccc3=O)[C@H]1N2C(=O)Nc1cc(F)ccc1F | 4 | x | x | x | x | x
COC(=O)c1cc(=O)n(-c2ccccc2)c(=Nc2ccccc2)s1 | -35 | 5µM* | u | -1% | u | 1%
CCOC(=O)CN1C(=O)[C@@]2(CC(C)=CC[C@@H](COc3ccccc3)O2)c2c(Br)cccc21 | x | x | x | x | x | -35%[14.2 µM]
CCC(C)N(CCNC(=O)c1ccc2c(c1)NC(=O)c1ccccc1S2)C1CCCCC1 (configuration not stated) | 0 | -17% | -14% | 3.2µM* | 22µM* | u
CCCCn1c2c(c(=N)c3c1CCC3)CCC2 | -89* | u | x | u | u | u
CCCCCCCCCn1c2c(c(=N)c3c1CCC3)CCC2 | x | u | u | 1.4µM* | 0.89µM* | u
O=C(Nc1ccncc1)Nc1cccc(Cl)c1Cl | -61* | x | x | x | 6.3µM* | x
Cc1[nH]c2ccccc2c1C(c1c[nH]c2ccccc12)c1c(C)[nH]c2ccccc12 | x | 11% | 6% | x | x | x
O=C(CCl)NN1C(=O)NC(c2ccccc2)(c2ccccc2)C1=O | -88* | u | u | u | u | u
Cc1cc2nccc(-c3ccncc3)n2n1 | -64* | -16% | -24% | 34%[46.1 µM] | -1% | 5%[46.1 µM]
N#Cc1c(N)nc2c3c(sc(=N)c2c1N)NC(=O)CC3c1ccccc1 (configuration not stated) | 11 | -21% | -20% | 4% | -13% | u
CC12C=C(/C=C/c3ccc(F)cc3)C(C)(C1)C(c1ccc(F)cc1)CC2=O (configuration not stated) | x | x | x | x | x | 9%[14.2 µM]
CCCCN(CCCC)CC(O)CN(c1cc([N+](=O)[O-])ccc1OC)S(=O)(=O)c1ccccc1 (configuration not stated) | -20 | -25% | u | u | u | u
COc1cc(=O)n2c(c1C(=O)NCc1nonc1C)CCN(Cc1c[nH]c3ccccc13)CC2 | x | -9% | -7% | x | x | x
CCCSc1ncnc2c1c(-c1ccccc1)cn2-c1ccccc1OC | -5 | -10% | -19% | 10%[46.1 µM] | x | 7%[46.1 µM]
N#Cc1ccc(C(=O)Nc2nc3ccccc3[nH]2)cc1 | 90 | -1% | -18% | u | -2% | 10µM*
COc1cc(-c2noc(-c3ccc(NC4CCCC4)c([N+](=O)[O-])c3)n2)cc(OC)c1OC | 6 | 3% | -11% | 25%[46.1 µM] | x | -2%[46.1 µM]
SMILES | HCMV inh | Vaccinia Venus | VACV mCherry inh | LASV entry inh | HCV inh | Marburg entry inh
CC(=O)Nc1ccc(S(=O)(=O)/N=C2\C(=O)c3ccccc3C([O-])=C2n2cc[n+](-c3ccccn3)c2)cc1 | u | x | x | x | -5% | x
Cc1ccccc1CNC(=O)c1ccccc1NC(=O)c1nsc2ccccc12 | 0 | u | -11% | 15%[46.1 µM] | x | x
O=C(Nc1ccn(Cc2cccc3ccccc23)n1)c1cccnc1 | -75* | u | -11% | u | u | u
COc1ccc2c(-c3ccccc3)cc(SC(C)C(N)=O)nc2c1 (configuration not stated) | u | -21% | -22% | -18% | 11µM* | u
CN(Cc1ccc(F)cc1)C(=O)c1cccc(S(=O)(=O)N2CCN(Cc3ccccc3)CC2)c1 | -36 | -20% | -23% | u | u | u
CCCSc1ncc(Cl)c(C(=O)N(Cc2ccccc2)c2ccc(OC)cc2)n1 | -75* | u | u | -14%[46.1 µM] | x | u
COc1ccc(CN(C)C(=O)c2cccc(S(=O)(=O)N3CCCc4ccccc43)c2)c(OC)c1OC | -12 | x | x | x | 11µM* | x
CC(C)C[C@H]1CN(CCCC[C@H]2CNC(=O)C(=O)N2CCC2CCCCC2)C(=O)C(=O)N1CCC1CCCCC1 | -108* | u | u | x | x | x
O=C(c1ccc2c(c1)N(Cc1ccccc1)C(=O)c1ccccc1S2(=O)=O)N1CCOCC1 | 4 | -9% | -11% | 1%[46.1 µM] | x | -27%[46.1 µM]
CN(C)CCCN(C(=O)c1cc2cc([N+](=O)[O-])ccc2s1)c1nc2cc3c(cc2s1)OCCO3 | -98* | 13µM* | 14µM* | u | u | u
O=C(OCC1OC(n2cnc3c(N(C(=O)c4ccccc4)C(=O)c4ccccc4)ncnc32)C(O)C1F)c1ccccc1 (configuration not stated) | 5 | u | u | 13µM* | 5% | -9%
CCOC(=O)N/N=C1\C[C@@H](O)[C@@H](O)[C@@H]2[C@@H]3C(=O)N(Cc4ccc5c(c4)OCO5)C(=O)[C@@H]3CC[C@H]12 | x | x | x | x | x | -2%[14.2 µM]
C=CCn1c(C)cc(C(=O)COC(=O)c2ccc(N)c([N+](=O)[O-])c2)c1C | 22 | u | -27% | u | u | u
CCc1ccc(-c2cc(C(F)(F)F)n3nc(C(=O)Nc4cnn(Cc5ccc(C)cc5)c4)cc3n2)s1 | x | x | x | u | 11µM* | 9.2µM*
COc1cc2ccccc2cc1C(=O)Nc1ccc(C)cc1 | 272 | x | x | x | u | x
CNC(C)Cc1ccc(OC)cc1 (configuration not stated) | 4 | x | x | x | x | x
Cc1ccc(Nc2nc(N)nc(CN3CCc4ccccc4C3)n2)cc1 | 19 | x | x | 23µM* | u | u
Cc1cc(C)n2c(Nc3ccc4c(c3)OCCO4)c(-c3ccc(F)cc3)nc2n1 | 74 | 0% | 23% | x | x | x
CC(C)N(Cc1nc(-c2ccccc2)no1)C(=O)c1ccc2c(c1)OCO2 | u | -4% | -10% | 19% | u | u
COc1ccc(CNC(=S)NCc2ccc(F)cc2)cc1OC | -63* | -12% | -2% | -14%[46.1 µM] | u | -3%[46.1 µM]
CCc1cccc(C)c1NC(=O)CSc1nnc(N)s1 | -16 | -11% | -10% | -17%[46.1 µM] | x | x
CC(C)n1cc(/C=N/NC(=O)COc2cccc3cccnc23)c2ccccc21 | 12 | u | u | u | u | 10µM*

High-throughput results: PubChem, National Center for Advancing Translational Sciences (NCATS)
